Six1-Eya2 blk: inhibitors of human Six1/Eya2 interaction; AlphaScreen GST-Six1/His-Eya2 binding, biochemical; stronger effect = lower value; activity change, % (test concentration not listed); 360,000 compounds, 0.56% hits; AID 651725; in the data active means activity change below about -65%; inconclusive means mostly about -30% to -63%; further: on the % scale 0 is the no-effect control and ±100 the full control effect
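Homogeneous AlphaScreen proximity assay pairing GST-Six1 with His-tagged Eya2 (added as 5X mix: 250 nM and 500 nM) in 50 mM Tris pH 8.0, 300 mM NaCl, 1 mM TCEP. Glutathione donor and nickel acceptor beads; 1 h, 37 °C, dark.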
HP1b chromo inh: inhibitors of HP1-beta chromodomain binding to methylated histone tails. AID 540317. AlphaScreen HP1-beta / biotin-H3K9me3 peptide binding. 390,000 compounds, 0.56% hits. Potency, µM (highest dose often 114 µM), for inactives: top-dose activity change, negative = inhibition, actives largely listed as inhibitors. P83916; further: potency means the concentration at half of the fitted maximal effect; nearly all actives have a fitted effect of over 70% in size
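Compound inhibition of the preformed complex between 50 nM HP1-beta and 50 nM biotinylated H3K9me3 peptide was read by AlphaScreen. Buffer was PBS pH 7.4 with 0.01% Tween-20. Incubations ran 30 min at room temperature, with 10 ug/mL donor/acceptor beads.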
JMJD2A Tudor: JMJD2A Tudor domain (human) inhibition; O75164; AlphaScreen JMJD2A-Tudor / H3K4me3 peptide binding; Potency, µM (titrated, usually from 114 µM), inactives show at the highest dose activity change, negative = inhibition, hits mostly inhibitors; 390,000 compounds, 4.4% hits; further: potency means the concentration at half of the fitted maximal effect; on the % scale 0 is the no-effect control and ±100 the full control effect; nearly all actives have a fitted effect of over 50% in size
CtBP-E1A blk: blocks the CtBP interaction with E1A | AlphaScreen GST-E1A/His-CtBP binding, 1536-well; stronger effect = lower value | activity change, % (concentration not given with the values) | 340,000 compounds, 0.49% hits; in the data active means activity change below about -65%; inconclusive means mostly about -30% to -63%; further: on the % scale 0 is the no-effect control and ±100 the full control effect
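AlphaScreen with 125 nM GST-E1A and 125 nM His-CtBP (5X stocks) in Tris pH 8.0, 300 mM NaCl, BSA, Tween 20, TCEP. Compounds preincubated 2 h at 37 deg C, then glutathione donor/nickel acceptor beads added for 1 h at 37 deg C in dark.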
BAZ2B inh: BAZ2B (human) inhibition. Q9UIF8. AlphaScreen BAZ2B-H3K14Ac peptide displacement. Potency, µM (titrated, usually from 114 µM), for the others: at the highest dose activity change, negative = inhibition, usual class: inhibitors. 360,000 compounds, 4.4% hits; further: potency means the concentration at half of the fitted maximal effect; on the % scale 0 is the no-effect control and ±100 the full control effect; nearly all actives have a fitted effect of over 60% in size
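Multi-concentration screen (max 110 uM) measuring displacement of acetylated histone H3 peptide from BAZ2B by AlphaScreen, using 50 nM protein, 50 nM peptide and 10 ug/mL streptavidin donor plus Ni-chelate acceptor beads.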
G9a inh: blocks human histone lysine methyltransferase G9a; Q96KQ7; G9a H3K9 monomethylation, AlphaScreen, 2 h; Potency, µM (titrated, usually from 102 µM), for inactives: top-dose activity, negative = inhibition, most hits filed as inhibitors; 350,000 compounds, 8.8% hits; AID 504332; further: potency means the concentration at half of the fitted maximal effect; on the % scale 0 is the no-effect control and ±100 the full control effect; nearly all actives have a fitted effect of over 75% in size
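Using a bead-based AlphaScreen, monomethylated H3K9 product from 2 h room-temperature reactions (G9a 20 nM, peptide 500 nM, SAM 20 uM) was detected with 0.5 ug/mL rabbit anti-H3K9me1 antibody.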
* marks the source's active call; other numbers are inactive results; u = inconclusive; x = no result given; [ ] = dose if it differs, or a comment. Shown are actives, neighbours in structure and some others; about 10% of the full set was active somewhere. Unless noted, the call rests on the fitted dose curve; in most records, active means well fitted inhibition curve with a large enough effect; inconclusive means small, poorly fitted or top-dose-only effect; inactive means no such curve, though single readings can be large or run the other way.

SMILES	Six1-Eya2 blk	HP1b chromo inh	JMJD2A Tudor	CtBP-E1A blk	BAZ2B inh	G9a inh
COc1cc(/C=N/Nc2ccc(S(N)(=O)=O)cc2[N+](=O)[O-])cc(OC)c1O	u	30.4%	-18.7%	x	u	x
CC(OC(=O)CCc1nc2ccccc2[nH]c1=O)C(=O)c1ccccc1 (stereo not given)	6.5	29.9%	4.5%	6.8	10.9%	79.4µM*
Cc1ccc(/C=N/Nc2ccc(F)cc2F)s1	-14.3	5.6%	-27.4%	-14.4	u	u
CCCCc1nnc(NC(=O)CCS(=O)(=O)Cc2ccccc2)s1	-2.6	22.4%	1.4%	11.8	-2.5%	u
O=C(CCCN1CCOCC1)c1ccc2c(c1)OCCO2	0.5	17.8%	-23.8%	9.6	-1.5%	11.8%[59 µM]
CCOC(=O)c1c(-c2ccccc2)oc2ccc(NS(=O)(=O)c3cc(C)c(C)cc3C)cc12	x	38.4%	-28.7%	x	-0.6%	-5.1%[59 µM]
Cc1occc1-c1nnc(SCc2cc(=O)n3cc(Br)ccc3n2)n1C	-4.6	13.7%	u	-4.8	56.2µM*	-24.7%[59 µM]
CC(=O)/C(=N\Nc1ccccc1)Sc1cccc2cccnc12	-24.4	-7.4%	u	u	u	-6.4%[59 µM]
CC(C)c1nnc(NC(=O)CCS(=O)(=O)c2ccccc2)s1	-2.1	30.6%	6.5%	6.3	u	u
O=C(/C=C/c1cccc(Cl)c1)c1ccc([N+](=O)[O-])o1	2.1	-10.5%	u	4.6	10µM*	u
Cc1nc2cc(C(=O)OCC(=O)Nc3cccc(Cl)c3)ccc2n1-c1ccccc1	-1.3	45.4%	-23.4%[57.1 µM]	3.4	5.0%	50.1µM*
COc1ccc(S(=O)(=O)n2c([N+](=O)[O-])cnc2C)cc1OC	0.2	71.7%	u	1.0	79.4µM*	56.2µM*
O=C(Cc1ccc(Cl)cc1)NC(=S)Nc1ccccc1N1CCOCC1	-15.0	11.7%	-26.2%	-7.1	-7.8%	u
CC1CCC2=NN(C(=O)c3ccco3)C(O)(C(F)(F)F)C2C1 (stereo not given)	-7.5	-18.7%	-0.7%	2.8	-4.4%	x
O=C(Nc1ccc2c(c1)OCCO2)C1CC1c1ccccc1 (stereo not given)	-13.6	11.3%	-19.6%	0.5	-10.2%	6.0%[59 µM]
Cc1csc(SCC(=O)Nc2cc([N+](=O)[O-])ccc2F)n1	-1.4	26.9%	-20.1%	-2.5	3.2%	31.8%[12.7 µM]
COc1ccc(-c2nc(S(=O)(=O)c3ccc(C)cc3)c(N3CCCC3)o2)cc1	-3.4	79.4µM*	u	-20.0	-24.5%	u
Cc1cccc(CNC(=O)c2ccccc2NC(=O)C2=CSCCO2)c1	16.7	11.1%	-30.4%	0.0	2.1%	32.7%
Cc1ccc(C(=O)NNC(=S)NC(=O)c2ccc(Cl)cc2)cc1	2.5	2.2%	-26.9%	-8.0	4.9%	39.8µM*
COc1cc(-c2n[nH]c(=S)n2C(C)c2ccccc2)cc(OC)c1OC (stereo not given)	-0.9	31.8%	12.6µM*	-2.9	-1.0%	x
CC[n+]1c(C=C2C=C(C)OC(C)=C2)sc2ccccc21	-8.1	33.4%	-22.8%	-26.6	-30.7%	-24.3%
CCOC(=O)c1cc(C)n(-c2ccccc2)c1C	-1.4	0.8%	-29.3%	-3.5	79.4µM*	4.4%
CC(=O)c1ccccc1OCCCN1CCCCC1	28.6	u	3.16µM*	0.0	50.1µM*	11.2µM*
Nn1c(SC/C=C/c2ccccc2)nnc1-c1ccccn1	-75.3*	31.1%	20µM*	-77.8*	11.2µM*	28.2µM*
O=C(O)CCC(=O)Nc1sc2c(c1C(=O)Nc1ccccc1)CCCCC2	-3.4	-12.8%	-31.5%	0.3	-18.1%	28.2µM*
CCc1ccc(N=C2NC(=O)/C(=C/c3cc(OC)c(OC)c(OC)c3)S2)cc1	-7.9	30.0%	-32.2%	11.1	-1.5%	26.5%
CCN(CC)c1ccc(CC(=O)NC(C)Cc2ccccc2)cc1 (stereo not given)	-21.8	-4.7%	-19.2%	-14.1	u	-23.5%[59 µM]

From PubChem BioAssay
